# In PubChem BioAssay AID1259343 (VanderVen Lab, College of Veterinary Medicine, Cornell …, 2017):
# Out of some 6,200 compounds screened, about 2,900 (47%) were called active. So high a share suggests a set chosen from earlier hits. The list shows a part of the results. Unmarked numbers belong to inactive results. Cut-off read from the data, not from the text of the source: active = inhibition above about 50%; inactive = the rest.
# Test: Mycobacterium tuberculosis growth inhibition, primary screen (AID 1259343)
# Details: inhibition: at 10 µM, stronger effect = higher value; outcome: 10 uM
row,Compound,inhibition
1,C(=Cc1ccccc1)C=NNc1ncnc2ccccc12,99.2% (active)
2,CC1(C)C2CC=C(C=NNC(=O)NC3CCCCC3)C1C2 (stereo not given),-4.24%
3,CCOc1ccc(Br)cc1S(=O)(=O)Oc1cccc2c1OC(C)(C)C2,23.4%
4,CC(NC(=O)CCC1CCCO1)c1ccc(Cl)s1 (stereo not given),21.7%
5,C/C(=C\c1cc(Cl)ccc1O)CN1CCN(c2ncc(F)cn2)CC1,37.7%
6,COc1ccc(NC(=O)CSc2n[nH]c(C3CC3)n2)cc1,78.8% (active)
7,c1csc(-c2nc(CSc3ncnc4sccc34)co2)c1,24.4%
8,C=CCc1ccc(OCCOc2ccc(F)cc2)c(OC)c1,-4.29%
9,CC(C)c1ccc(CCNC(=O)CNc2ccc(C#N)c(Cl)c2)cc1,2.06%
10,CC(C)(C)n1c(NC(=O)c2ccc(F)cc2Cl)nc2ccccc21,-8.71%
11,O=C1N=C2OC=C(C(=O)Nc3ccc(-n4cccn4)cc3)N2CCN1,60.6% (active)
12,CCN1CCN(c2c(CN(C(=O)Nc3ccc(SC)cc3)C(C)C)c(C)nn2-c2cccc(F)c2)CC1,74.4% (active)
13,CCN(c1ccc(C(=O)Nc2ccncc2)cc1)C(C)C,8.43%
14,CC(C)CC(=O)NCC1CCN(c2ccc(Cl)cc2)C1 (stereo not given),68.8% (active)
15,Nc1nc(-c2ccc(Cl)s2)cs1,86.7% (active)
16,c1nc(NC2CCCCCC2)c2c3c(sc2n1)CCCC3,94.5% (active)
17,COc1ccc(N2CCN(Cc3cc(C)c(C)cc3O)CC2)cc1,83.8% (active)
18,CCCCc1ccc(-n2c(C)c(C)n3c4c(=O)n(CCCO)c(=O)n(C)c4nc23)cc1,46.3%
19,CC(=NNC(=S)NC(C)C)c1ccc2c(c1)OCCO2,88.1% (active)
20,C#CCN(CC=C)Cc1nc(-c2ccc(Cl)cc2)oc1C,14.8%
21,Cc1ccc(=O)n(CC(=O)Nc2ccc(Sc3ccccc3Cl)cc2)n1,5.63%
22,CC(C(=O)NCc1ccccc1Cl)n1nnc(-c2ccco2)n1 (stereo not given),56.3% (active)
23,OC(CN1CCCCCC1)CN1c2ccccc2Sc2ccccc21 (stereo not given),40.6%
24,CC1CC1c1ccc(/C=C2/SC(N)=NC2=O)o1 (stereo not given),5.99%
25,O=C(O)c1cc(Br)c2ccccc2c1O,96% (active)

row,Compound,inhibition
1,C(=NNc1ccccc1)c1c[nH]c2ccccc12,52% (active)
2,Cc1ccc(CSc2nc(CC(=O)NCC(C)C)cs2)cc1,58.9% (active)
3,CCCc1ccc(C(O)c2ncc(-c3ccccc3F)[nH]2)cc1 (stereo not given),21.1%
4,O=S(=O)(Nc1nc2c(ccc3ccccc32)s1)c1ccc(Cl)s1,22.8%
5,COC(=O)c1ccc(-c2noc(CN3CCC(C(O)Cc4ccccc4)CC3)n2)cc1 (stereo not given),14.8%
6,CCc1c(C)nc(-n2nc(C)cc2NC(=O)c2cccs2)[nH]c1=O,101% (active)
7,O=S1(=O)CCC(=NNc2ccc(Cl)cc2)c2cc(F)ccc21,45%
8,Fc1cc(NCc2ccccc2)nc(NCc2ccccc2)n1,13.7%
9,CN=c1scc(-c2ccc(OC)cc2)n1N=Cc1cc(Br)c(O)c(OC)c1,97.6% (active)
10,Oc1c(Cl)cc(Cl)cc1C=NNc1nc2ccccc2s1,101% (active)
11,CCN(CC)c1n[nH]c(-c2cccc(Cl)c2)n1,-6.42%
12,Cc1ccc2c(Cl)cc(Cl)c(O)c2n1,47.9%
13,CCOC(=O)c1ccc(NC(=O)c2cc3cc([N+](=O)[O-])ccc3oc2=N)cc1,62.9% (active)
14,O=C(CCN1CCCCC1c1cccnc1)Nc1nc2ccccc2s1 (stereo not given),35.6%
15,CC(C)=CCCC(C)=CC=NNc1ccc([N+](=O)[O-])cc1,62% (active)
16,Cn1c(=NN=CC(Br)=Cc2ccccc2)sc2ccccc21,88.2% (active)
17,COc1cc(C=Cc2ccc3ccccc3n2)cc(Br)c1O,73.5% (active)
18,Cc1cccc2c(=O)n(CC(=O)NCCc3cccc(F)c3)cnc12,25.4%
19,COC(=O)C1CCC2C3CC=C4CC(O)CCC4(C)C3CCC12C (stereo not given),79.9% (active)
20,C/C(=C\c1ccco1)CN1CCN(c2nc3cc(C)ccc3o2)CC1,94.4% (active)
21,COC(=O)c1cccc(NC(=O)N2CCN(CCCOC(c3ccc(Cl)cc3)c3ccc(Cl)cc3)CC2)c1,13.4%
22,O=C(COc1cccc(Cl)c1)N1CCC(CCc2ccc3c(c2)OCO3)CC1,43.2%
23,Cc1ccc(CS(=O)(=O)Cc2csc(CCC(C)C)n2)cc1,96% (active)
24,O=C(CSC1CCCCC1)NC1CCCC1,-47.7%
25,COc1cc2c(=O)[nH]c(-c3ccccn3)nc2cc1OC(F)F,43.2%

row,Compound,inhibition
1,COc1ccc(CCNc2ncnc3[nH]ncc23)cc1,8.19%
2,COCCN(C)C(=O)c1cc(COc2cc(C)c(Cl)c(C)c2)on1,inactive
3,Cc1ccc(-c2c(C)sc3nc(CN4CCN(Cc5ccccc5)CC4)[nH]c(=O)c23)cc1,96.5% (active)
4,CSc1nsc(SCC2=NNC(=O)c3ccccc3O2)n1,101% (active)
5,CC1CCCCC1Nc1ccc2nnc(C(F)(F)F)n2n1 (stereo not given),22.4%
6,COCc1ccc(CN2CCCC(C(=O)Nc3ccc(-c4cscn4)cc3)C2)o1 (stereo not given),29%
7,CCN(CC)CCNc1nc(C23CC4CC(CC(C4)C2)C3)cs1,55.4% (active)
8,O=C(c1ccc(N2CCCCC2)c([N+](=O)[O-])c1)N1CCc2ccccc21,23.8%
9,CCOC(=O)COc1ccc(C)cc1C(=O)c1cnc2c(c1)COc1ccccc1-2,61.1% (active)
10,CC(C)Cc1noc(CCCNC(=O)Nc2cccc(Cl)c2)n1,55.1% (active)
11,O=C(O)Cc1ccc([N+](=O)[O-])cc1Sc1ccc(Cl)cc1,54.2% (active)
12,CC(C)c1nc(CCNC(=O)C2CC2c2cccc(O)c2)cs1 (stereo not given),39.2%
13,CN(C)c1ccc(CNC(=O)c2ccc3c(c2)CCCC3)cc1,-5.89%
14,CN(Cc1cc(Br)ccc1F)C(=O)NCc1ccco1,-23.8%
15,C=CCn1nnc(NC(=O)c2ccc(OCC(C)C)cc2)n1,30.5%
16,COc1ccc(N2CN=C3SCC(=O)N3C2)cc1,95.9% (active)
17,CC(NCc1nnc(-c2cccc(Br)c2)o1)c1cccc(F)c1 (stereo not given),-7.48%
18,O=C(COC(=O)c1cc2c(s1)CCC2)NCCN1C(=O)CSC1=O,71.9% (active)
19,CC1CCN(c2ncnc3c2cnn3Cc2ccc(Cl)cc2)CC1,62.6% (active)
20,O=C(O)c1cnc(-c2ccc(C(F)(F)F)cc2)s1,60.4% (active)
21,O=C(O)c1cnc(/C=C/c2cnn(-c3ccc(Cl)cc3)c2)s1,62.2% (active)
22,CC1Sc2ccc(C(=O)N(C)Cc3cccc(Cl)c3)cc2NC1=O (stereo not given),30.6%
23,CCSc1nnc(-c2ccc(Cl)cc2Cl)o1,100% (active)
24,COc1cccc(C(=O)Nc2cc(C)nn2-c2nc(C)cc(=O)[nH]2)c1OC,101% (active)
25,CN(C)CCCNc1cc(C(C)(C)C)nc2c(-c3ccc(Cl)cc3)cnn12,36.7%

row,Compound,inhibition
1,Clc1ccc(C2CC(c3ccc(Cl)cc3)n3nnnc3N2)cc1 (stereo not given),66.5% (active)
2,COC(=O)CSc1nnc(N2CCN(c3ccccc3)CC2)s1,75.5% (active)
3,CCOc1nc(NC(C)c2ccccc2)ncc1Br (stereo not given),28%
4,CC1Cc2ccccc2N1Sc1ccc([N+](=O)[O-])cc1 (stereo not given),58.6% (active)
5,COc1ccc(-c2noc(Cn3ccc4cccnc43)n2)cc1,81.3% (active)
6,Cc1cc(C)c2ccc(O)cc2n1,83.4% (active)
7,Cc1ccc(-c2nc(SCc3ncc(C(C)C)o3)n[nH]2)cc1,11.4%
8,N#CC(=C(O)CC12CC3CC(CC(C3)C1)C2)c1nc2ccccc2s1,21.6%
9,COc1cccc(C=NNc2nc(-c3ccccc3)c(C)s2)c1OC,91.8% (active)
10,S=C(NNc1ccccc1)NC12CC3CC(CC(C3)C1)C2,84.2% (active)
11,C=C(Br)Cn1c(C=Cc2ccccc2)nc2ccccc21,89.4% (active)
12,Cc1ccccc1OCC1CCCN(Cc2nc(Cc3ccccc3F)no2)C1 (stereo not given),47%
13,Cc1sc2nc(-c3cccnc3)nc(NC(C)C(C)C)c2c1C (stereo not given),-13.7%
14,CC(C)CCNC(=O)Cc1csc(SCc2ccc(Cl)cc2)n1,68.8% (active)
15,Cc1ccc(Oc2ncccc2CNc2ncccn2)c(F)c1F,23.9%
16,Cc1nc2nc(CC(=O)N3CCOCC3)nn2c(C)c1Cl,52.5% (active)
17,Cn1cccc1C(=O)NS(=O)(=O)c1ccc(C#N)c(Cl)c1,15%
18,CCOC(=O)c1ccc(C#Cc2ccc3c(c2)C(C)(C)CCS3)nc1,87.4% (active)
19,O=C(CCl)Nc1nc(-c2ccccc2Cl)cs1,97.7% (active)
20,OC(C#Cc1ccccc1)c1ncc(-c2ccccc2)[nH]1 (stereo not given),20.7%
21,COc1cc(C=Cc2ccc3ccccc3n2)cc(Cl)c1OC,26.8%
22,S=C(NCCc1ccccc1)NC1CCSc2ccccc21 (stereo not given),31.4%
23,CCOC(=O)c1cccc(NC(=O)NC/C=C(\C)CCC=C(C)C)c1,88.1% (active)
24,CCCCOC(=O)Nc1cc(C)c(Cl)cc1OC,45.3%
25,CC(=NNC(N)=S)C1=CC(C)(C)CCC1,90.9% (active)
